Values joined by “and” are separate entries in the source; they are usually repeats but may differ in a detail not shown here. Identical values can stand only once. Results filed as inconclusive are left out. Unmarked numbers belong to inactive results. Active and inactive are the calls of the source. The call rests on the fitted dose curve; in most records, active means well fitted curve in the direction sought with a large enough effect; inconclusive means small, poorly fitted or top-dose-only effect, or another doubt; inactive means no such curve, though single readings can be large; an effect the other way counts as inactive or inconclusive. Where a SMILES comes first, the peptide text is derived from it. Bridges are numbered along the chain shown (N, C = ends). [ ]: non-standard residue; d: D form. hArg = N=C(N)NCCCC[C@H](N)C(=O)O; Mpa = O=C(O)CCS
Target: Cytochrome P450 3A7 (Homo sapiens) (UniProt P24462)
Sequence (P24462 whole entry, looked up): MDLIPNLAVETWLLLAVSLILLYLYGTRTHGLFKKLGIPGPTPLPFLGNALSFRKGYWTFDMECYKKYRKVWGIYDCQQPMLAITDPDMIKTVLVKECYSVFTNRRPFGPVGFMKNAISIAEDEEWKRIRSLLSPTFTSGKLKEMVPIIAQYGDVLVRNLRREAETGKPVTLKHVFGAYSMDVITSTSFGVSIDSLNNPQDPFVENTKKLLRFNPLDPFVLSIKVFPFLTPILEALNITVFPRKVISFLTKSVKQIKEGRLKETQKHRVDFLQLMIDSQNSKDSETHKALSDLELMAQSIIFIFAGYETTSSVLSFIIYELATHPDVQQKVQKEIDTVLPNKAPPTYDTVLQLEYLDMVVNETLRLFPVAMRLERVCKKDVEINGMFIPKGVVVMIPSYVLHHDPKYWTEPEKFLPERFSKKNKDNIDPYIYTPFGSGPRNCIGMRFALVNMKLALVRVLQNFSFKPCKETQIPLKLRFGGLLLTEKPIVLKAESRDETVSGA
Test: Cytochrome P450 family 3 subfamily A member 7 (CYP3A7) small molecule antagonists: luciferase biochemical qHTS assay (AID 1963596); further: nearly all actives have a fitted effect of over 40% in size
Conditions: P450-Glo CYP3A7 enzyme luminescence, 1 h; series mostly up to 57.4 µM
In short: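 Recombinant CYP3A7 P450-Glo luminescent assay: enzyme-proluciferin substrate mix preincubated with compound 10 min at room temperature, reaction started with NADPH regeneration system for 1 h. Luciferin detected by luminescence; ketoconazole as positive control.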
For `N#Cc1cccc(-c2c[nH]c3ncnc(N4CCOCC4)c23)c1`, the Potency was “inactive”. In the case of `CCOC(=O)c1ccc(O)cc1`, the Potency is reported as “inactive”. For `NCCNC(=O)c1ccc(Cl)cn1`, the Potency was “inactive”. With `Cc1cccc(C(=O)O)c1O` the Potency was “inactive”. With `CN1C(=O)c2ccccc2C1=O` the Potency was “inactive”. For `CO[C@@H]1[C@@H](O[C@@H]2O[C@H](C)[C@@H](O[C@H]3C[C@@](C)(O)[C@@H](O)[C@H](C)O3)[C@H](N(C)C)[C@H]2O)[C@@H](CC=O)C[C@@H](C)[C@@H](O[C@@H]2CC[C@H](N(C)C)[C@@H](C)O2)/C=C/C=C/C[C@@H](C)OC(=O)C[C@H]1OC(C)=O`, the Potency was “inactive”. With `CN/C(=C\[N+](=O)[O-])NCCSCc1csc(CN(C)C)n1` the Potency was “inactive”. With `OC[C@]1(O)OC[C@@H](O)[C@H](O)[C@@H]1O` the Potency was “inactive”. With `O=C(Nc1ccc([N+](=O)[O-])cc1)Nc1ccc([N+](=O)[O-])cc1` the Potency was “inactive”. In the case of `COc1c(N2C[C@@H]3CCCN[C@@H]3C2)c(F)cc2c(=O)c(C(=O)O)cn(C3CC3)c12`, the Potency is reported as “inactive”. With `CC(=O)Nc1c(I)c(NC(C)=O)c(I)c(C(=O)O)c1I` the Potency was “inactive”. With `COC(=O)N[C@@H](C)CNc1nccc(-c2cn(C(C)C)nc2-c2cc(Cl)cc(NS(C)(=O)=O)c2F)n1` the Potency was “inactive”. For `CN(C)C(=O)Nc1ccc(Cl)c(Cl)c1`, the Potency was “inactive”. With `CCN1CCC[C@H]1CNC(=O)c1c(O)c(Cl)cc(Cl)c1OC` the Potency was “inactive”. In the case of `NC(=O)[C@@H]1CSSCCC(=O)N[C@@H](CCCCN=C(N)N)C(=O)NCC(=O)N[C@@H](CC(=O)O)C(=O)N[C@@H](Cc2c[nH]c3ccccc23)C(=O)N2CCC[C@H]2C(=O)N1` ([Mpa][hArg]GDWPC-NH2; disulfide 1-7), the Potency is reported as “inactive”. In the case of `COP(=O)(OC)OC(c1ccc(Cl)cc1)P(=O)(OC)OC` (stereo not given), the Potency is reported as “inactive”. For `NC(=O)NC1N=C([O][Al])NC1=O` (stereo not given), the Potency was 12.3 µM (active). In the case of `CC1c2ccccc2CN1NC(=O)c1ccc(Cl)c(S(N)(=O)=O)c1` (stereo not given), the Potency is reported as “inactive”. With `O=C(Oc1ccccc1)c1cccc(C(=O)Oc2ccccc2)c1` the Potency was “inactive”. In the case of `Nc1ccncc1N`, the Potency is reported as “inactive”. With `Nc1ncnc2c1ncn2Cc1c(F)cccc1Cl` the Potency was “inactive”. With `Cn1c(=O)c2c(ncn2CC(=O)O)n(C)c1=O` the Potency was “inactive”. In the case of `OC[C@H]1O[C@@H](Oc2ccc(O)cc2)[C@H](O)[C@@H](O)[C@@H]1O`, the Potency is reported as “inactive”. In the case of `N=C(N)N`, the Potency is reported as “inactive”. With `CCCC(=O)O[C@]1(C(=O)COC(=O)CC)CC[C@H]2[C@@H]3CCC4=CC(=O)CC[C@]4(C)[C@H]3[C@@H](O)C[C@@]21C` the Potency was “inactive”. In the case of `NCCS`, the Potency is reported as “inactive”. With `CCN1CC(CCN2CCOCC2)C(c2ccccc2)(c2ccccc2)C1=O` (stereo not given) the Potency was “inactive”. In the case of `CC(=O)OCC(=O)[C@@]1(OC(C)=O)[C@@H](C)C[C@H]2[C@@H]3C[C@H](F)C4=CC(=O)C=C[C@]4(C)[C@@]3(F)[C@@H](O)C[C@@]21C`, the Potency is reported as “inactive”. For `CC(C)c1cc2c(cc1S(=O)(=O)O)[C@@]1(C)CCC[C@@](C)(C(=O)O)[C@@H]1CC2`, the Potency was “inactive”. In the case of `CO/N=C(\C(=O)N[C@@H]1C(=O)N2C(C(=O)O)=C(CSc3nc(=O)c(O)nn3C)CS[C@H]12)c1csc(N)n1`, the Potency is reported as “inactive”. With `NC(=O)CC[C@@H]1NC(=O)[C@H](Cc2ccccc2)NC(=O)[C@H](Cc2ccc(O)cc2)NC(=O)CCSSC[C@@H](C(=O)N2CCC[C@H]2C(=O)N[C@@H](CCCN=C(N)N)C(=O)NCC(N)=O)NC(=O)[C@H](CC(N)=O)NC1=O` the Potency was “inactive”. For `NC(=O)c1ncn([C@@H]2O[C@H](CO)[C@@H](O)[C@H]2O)n1`, the Potency was “inactive”. In the case of `Cc1ccc(NC(=O)Nc2cc(C(F)(F)F)ccc2F)cc1Nc1ccc2c(c1)NC(=O)/C2=C\c1ccc[nH]1`, the Potency is reported as “inactive”. For `CCN(CC)CC(=O)Nc1c(C)cccc1C`, the Potency was “inactive”. For `COC(=O)c1cc(Cl)ccc1NS(=O)(=O)C(F)(F)F`, the Potency was “inactive”. In the case of `Cc1ccc(S(=O)(=O)NC(=O)NC2CCCC2)cc1`, the Potency is reported as “inactive”. With `O=C(O)Cc1ccc2c(c1)C(=O)c1ccccc1CO2` the Potency was “inactive”. In the case of `CN1CCN(c2c(F)cc3c(=O)c(C(=O)O)cn4c3c2SCC4)CC1`, the Potency is reported as “inactive”. For `O=C(O)CCC(=O)OC[C@@H](NC(=O)C(Cl)Cl)[C@H](O)c1ccc([N+](=O)[O-])cc1`, the Potency was “inactive”. For `Cn1cc(S(C)=O)c(=O)c2ccc(F)cc21` (stereo not given), the Potency was “inactive”.

Test system: not listed separately
Test: Cellular viability qHTS for adrenocortical cancer (ACC) cell line SW-13 (AID 1963989); further: nearly all actives have a fitted effect of over 65% in size;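 on activity (max response): cells grown in serum-free medium with ITS supplement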
Conditions: SW-13 ACC cells viability, CellTiter-Glo, 48 h; activity (max response): active compounds read low
In short: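 Viability was read as CellTiter-Glo luminescence after 48 h compound treatment (up to 46 uM final) of SW-13 cells grown serum-free; titration curves were fit with a four-parameter logistic model to give IC50 and efficacy.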
Compound `N#Cc1cccc(-c2c[nH]c3ncnc(N4CCOCC4)c23)c1` has an activity (max response) of 9.94%. With `CCOC(=O)c1ccc(O)cc1` the activity (max response) was 9.4%. With `NCCNC(=O)c1ccc(Cl)cn1` the activity (max response) was -2.26%. `Cc1cccc(C(=O)O)c1O` showed an activity (max response) of 14.1%. Compound `CN1C(=O)c2ccccc2C1=O` has an activity (max response) of -9.75%. `CO[C@@H]1[C@@H](O[C@@H]2O[C@H](C)[C@@H](O[C@H]3C[C@@](C)(O)[C@@H](O)[C@H](C)O3)[C@H](N(C)C)[C@H]2O)[C@@H](CC=O)C[C@@H](C)[C@@H](O[C@@H]2CC[C@H](N(C)C)[C@@H](C)O2)/C=C/C=C/C[C@@H](C)OC(=O)C[C@H]1OC(C)=O` gave an activity (max response) of -1.59%. With `CN/C(=C\[N+](=O)[O-])NCCSCc1csc(CN(C)C)n1` the activity (max response) was 7.35%. Compound `OC[C@]1(O)OC[C@@H](O)[C@H](O)[C@@H]1O` has an activity (max response) of 6.17%. In the case of `O=C(Nc1ccc([N+](=O)[O-])cc1)Nc1ccc([N+](=O)[O-])cc1`, the activity (max response) is reported as 3.91%. Compound `COc1c(N2C[C@@H]3CCCN[C@@H]3C2)c(F)cc2c(=O)c(C(=O)O)cn(C3CC3)c12` has an activity (max response) of -4.75%. For `CC(=O)Nc1c(I)c(NC(C)=O)c(I)c(C(=O)O)c1I`, the activity (max response) was 2.04%. Compound `COC(=O)N[C@@H](C)CNc1nccc(-c2cn(C(C)C)nc2-c2cc(Cl)cc(NS(C)(=O)=O)c2F)n1` has an activity (max response) of -16%. Compound `CN(C)C(=O)Nc1ccc(Cl)c(Cl)c1` has an activity (max response) of -2.09%. With `CCN1CCC[C@H]1CNC(=O)c1c(O)c(Cl)cc(Cl)c1OC` the activity (max response) was 8.2%. With `NC(=O)[C@@H]1CSSCCC(=O)N[C@@H](CCCCN=C(N)N)C(=O)NCC(=O)N[C@@H](CC(=O)O)C(=O)N[C@@H](Cc2c[nH]c3ccccc23)C(=O)N2CCC[C@H]2C(=O)N1` ([Mpa][hArg]GDWPC-NH2; disulfide 1-7) the activity (max response) was 17.5%. `COP(=O)(OC)OC(c1ccc(Cl)cc1)P(=O)(OC)OC` (stereo not given) showed an activity (max response) of -0.893%. With `NC(=O)NC1N=C([O][Al])NC1=O` (stereo not given) the activity (max response) was -0.662%. With `CC1c2ccccc2CN1NC(=O)c1ccc(Cl)c(S(N)(=O)=O)c1` (stereo not given) the activity (max response) was -11.8%. With `O=C(Oc1ccccc1)c1cccc(C(=O)Oc2ccccc2)c1` the activity (max response) was -1.98%. Compound `Nc1ccncc1N` has an activity (max response) of -0.994%. Compound `Nc1ncnc2c1ncn2Cc1c(F)cccc1Cl` has an activity (max response) of 6.36%. Work on `Cn1c(=O)c2c(ncn2CC(=O)O)n(C)c1=O` yielded an activity (max response) of 9.83%. For `OC[C@H]1O[C@@H](Oc2ccc(O)cc2)[C@H](O)[C@@H](O)[C@@H]1O`, the activity (max response) was -0.0454%. Compound `N=C(N)N` has an activity (max response) of 4.4%. Work on `CCCC(=O)O[C@]1(C(=O)COC(=O)CC)CC[C@H]2[C@@H]3CCC4=CC(=O)CC[C@]4(C)[C@H]3[C@@H](O)C[C@@]21C` yielded an activity (max response) of 8.42%. For `NCCS`, the activity (max response) was 16.9%. For `CCN1CC(CCN2CCOCC2)C(c2ccccc2)(c2ccccc2)C1=O` (stereo not given), the activity (max response) was 1.41%. Compound `CC(=O)OCC(=O)[C@@]1(OC(C)=O)[C@@H](C)C[C@H]2[C@@H]3C[C@H](F)C4=CC(=O)C=C[C@]4(C)[C@@]3(F)[C@@H](O)C[C@@]21C` has an activity (max response) of 3.57%. `CC(C)c1cc2c(cc1S(=O)(=O)O)[C@@]1(C)CCC[C@@](C)(C(=O)O)[C@@H]1CC2` gave an activity (max response) of 15.8%. `CO/N=C(\C(=O)N[C@@H]1C(=O)N2C(C(=O)O)=C(CSc3nc(=O)c(O)nn3C)CS[C@H]12)c1csc(N)n1` gave an activity (max response) of 16.1%. `NC(=O)CC[C@@H]1NC(=O)[C@H](Cc2ccccc2)NC(=O)[C@H](Cc2ccc(O)cc2)NC(=O)CCSSC[C@@H](C(=O)N2CCC[C@H]2C(=O)N[C@@H](CCCN=C(N)N)C(=O)NCC(N)=O)NC(=O)[C@H](CC(N)=O)NC1=O` showed an activity (max response) of -1.25%. For `NC(=O)c1ncn([C@@H]2O[C@H](CO)[C@@H](O)[C@H]2O)n1`, the activity (max response) was -0.314% and -2.41%. For `Cc1ccc(NC(=O)Nc2cc(C(F)(F)F)ccc2F)cc1Nc1ccc2c(c1)NC(=O)/C2=C\c1ccc[nH]1`, the Potency was 22.4 µM (active). For `CCN(CC)CC(=O)Nc1c(C)cccc1C`, the activity (max response) was 2.91%. In the case of `COC(=O)c1cc(Cl)ccc1NS(=O)(=O)C(F)(F)F`, the activity (max response) is reported as -0.552%. In the case of `Cc1ccc(S(=O)(=O)NC(=O)NC2CCCC2)cc1`, the activity (max response) is reported as 10.7%. In the case of `O=C(O)Cc1ccc2c(c1)C(=O)c1ccccc1CO2`, the activity (max response) is reported as 11.3%. For `CN1CCN(c2c(F)cc3c(=O)c(C(=O)O)cn4c3c2SCC4)CC1`, the activity (max response) was -3.92%. In the case of `O=C(O)CCC(=O)OC[C@@H](NC(=O)C(Cl)Cl)[C@H](O)c1ccc([N+](=O)[O-])cc1`, the activity (max response) is reported as -6.44%. With `Cn1cc(S(C)=O)c(=O)c2ccc(F)cc21` (stereo not given) the activity (max response) was 8.71%.

Source: PubChem BioAssay (NCATS)
On the % scale 0 is the no-effect control and ±100 the full control effect; potency means the concentration at half of the fitted maximal effect.
